# From PubChem
# Pf growth 96h = inhibits malaria parasite growth, 96 h; actives 6.9% (n = 320,000); P. falciparum luciferase reporter growth, 96 h; Potency, µM (titrated, usually from 28.7 µM), for the others: at the top dose activity change, negative = inhibition, actives largely listed as inhibitors; AID 504834; also: % is scaled to controls: 0 for no effect and ±100 for the full control effect
#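 Two parasite generations (96 h, 37 C, 5% CO2) of compound exposure in infected erythrocytes (0.05% parasitemia, 2% hematocrit). Luciferase-reporter P. falciparum; decreased luminescence indicates inhibited growth, aimed at apicoplast-acting delayed death.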
# Pf growth 48h = inhibits P. falciparum growth in the first generation, 48 h; actives 5.9% (n = 310,000); P. falciparum luciferase growth in erythrocytes, 48 h; Potency, µM (highest dose often 28.7 µM), for inactives: top-dose activity change, negative = inhibition, actives largely listed as inhibitors; also: % is scaled to controls: 0 for no effect and ±100 for the full control effect
#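 Growth was read as firefly luciferase luminescence after a 48 h, 37 C, 5% CO2 exposure of compounds to reporter-bearing P. falciparum cultures (0.1% parasitemia, 2% hematocrit final) in Albumax-supplemented RPMI 1640.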
# NS1 function inh = blocks influenza NS1 protein function; Potency, µM (doses to about 46.1 µM), for inactives: top-dose activity, positive = more growth; actives 0.4% (n = 270,000); calls by dose curve; also: actives are rising curves; nearly all actives have a fitted effect of over 50% in size
#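 Recovery from NS1-induced slow growth read by OD600 in budding yeast switched to galactose assay medium (pH 6.0, -URA) at 1:100 dilution. Compound 23 nl per well; the matching strain lacking NS1 serves as control.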
# SARS PLpro yeast = SARS-CoV PLP inhibition in yeast; actives 0.19% (n = 330,000); S. cerevisiae expressing SARS-CoV PLpro, growth rescue; Potency, µM (series often up to 32.9 µM), without a hit: top-dose activity, positive = growth rescue, most hits filed as activators; calls by dose curve; also: 0% is about no effect; nearly all actives have a fitted effect of over 55% in size
# RE007 growth inh = less growth of the S. pombe RE007 Vpr strain; S. pombe RE007 Vpr strain, BacTiter-Glo ATP luminescence, 24 h; Potency, µM (titrated, usually from 92.2 µM), inactives show at the highest dose activity change, negative = less growth, most hits filed as inhibitors; actives 0.21% (n = 360,000); AID 651644; active = well fitted falling curve with a large enough effect; inconclusive = small, poorly fitted or top-dose-only effect; inactive = no such curve, though single readings can be large or run the other way; also: % is scaled to controls: 0 for no effect and ±100 for the full control effect; nearly all actives have a fitted effect of over 50% in size
#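 Fission yeast strain RE007, carrying one chromosomally integrated HIV-1 vpr copy, was seeded at OD 0.01 in PMG+AL medium with 23 nL pinned compound. After 24 h at 30 °C and 99% humidity, viability was read by BacTiter-Glo luminescence.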
# Starred values were filed as active, the others as inactive; ? = inconclusive; . = not tested or not shown; [ ] = dose if it differs, or a comment. Most compounds without a hit are left out; they make up all but 9.5% or so of the library. Unless noted, calls follow the shape of the dose curve; as a rule, active = well fitted inhibition curve with a large enough effect; inconclusive = small, poorly fitted or top-dose-only effect, or another doubt; inactive = no such curve, though single readings can be large or run the other way. Potency is read from the fitted curve at half-maximal effect.
SMILES,Pf growth 96h,Pf growth 48h,NS1 function inh,SARS PLpro yeast,RE007 growth inh
O=C(/C=C/c1ccccc1)N(Cc1ccc(Cl)cc1)C1CCS(=O)(=O)C1 (stereo not drawn),?,?,-6%,0%,4%
O=C(CN(c1ccc(Cl)c(Cl)c1)S(=O)(=O)c1ccccc1)N1CCc2ccccc2C1,105%,?,29%,-3%,-20%
Cc1ccc(-c2cc3cccc[n+]3cc2-c2ccc(C)cc2)cc1,?,0.41µM*,19%,-36%,-11%
CCc1noc(C)c1C(=O)OCC(=O)NC(=O)c1ccccc1,-15%,-2%,-18%,-5%,6%
COCCOC(=O)C1=C(C)NC(C)=C(C(=O)OC/C=C/c2ccccc2)C1c1cccc([N+](=O)[O-])c1 (stereo not drawn),8.5µM*,11µM*,.,.,.
Cc1ccccc1N1CCN(c2ccccc2NC(=O)/C=C\C(=O)O)CC1,.,.,.,.,6%
CCOc1ccc(CCNC(=O)Cn2cccc2C(=O)c2ccccc2C)cc1OCC,-1%,?,-12%,14%,-13%
CCCCCCn1c(=O)c(C(=O)Nc2ccncc2)c(O)c2ccccc21,?,2.9µM*,-54%,12%,.
CCN(C(=O)COC(=O)c1cc(S(=O)(=O)N(C)C)ccc1Cl)C1CCS(=O)(=O)C1 (stereo not drawn),-16%,11%,.,2%,-13%
COc1cccc(N(CC(=O)N2CCN(C)CC2)S(=O)(=O)c2ccc(C)cc2)c1,12µM*,-10%,-6%,-1%,16%
COc1ccc(-c2cc(-c3nnc(COC(=O)CC4CC5CCC4C5)o3)c3ccccc3n2)cc1OC (stereo not drawn),0%,9.3µM*,10%,-14%,5%
Cc1ccc(-n2sc3ccccc3c2=O)cc1,-19%,4.1µM*,-40%,-86%,6.3µM*
Cc1ccc(S(=O)(=O)N2CC3CCCN3c3ccc(C(F)(F)F)cc32)cc1 (stereo not drawn),?,10µM*,17%,3%,-9%
CC1(C)COCN1COC1CCCCC1,.,.,-3%,.,.
O=C(COc1ccc(Br)cc1)Nc1ccc([N+](=O)[O-])cn1,4.1µM*,37%,5%,-4%,-20%
NC(=O)c1sc2cc(C(F)(F)F)cnc2c1-c1ccccc1,8.3µM*,?,-4%,0%,6%
O=C1NC(c2ccccc2)=C(c2ccc3ccccc3n2)C(c2ccc(F)cc2)N1 (stereo not drawn),4.1µM*,5.2µM*,5%,-40%,0%
O=C(/C=C/c1ccccc1)N(Cc1cccc(Cl)c1)C1CCS(=O)(=O)C1 (stereo not drawn),4.1µM*,6.6µM*,-2%,1%,-6%
NC[C@@H]1O[C@@H](O[C@H]2[C@H](O)[C@H](O[C@@H]3O[C@H](CO)[C@@H](O)[C@H](N)[C@@H]3O)[C@@H](N)C[C@H]2N)[C@H](N)C[C@@H]1O,11%[12.8 µM],-8%[12.8 µM],.,.,.
Cc1cc2ncn(CC(=O)O)c2cc1C,.,.,-3%,.,.
Cc1cc(C)c(O)c(NC(=S)NC(=O)Cc2ccccc2)c1,?,?,0%,-9%,-10%
Cc1ccc(-n2ccnc2SCC(=O)N(CC(C)C)C2CCS(=O)(=O)C2)c(C)c1 (stereo not drawn),4.1µM*,?,-6%,3%,-3%
COc1ccc(S(=O)(=O)NCc2cc(-c3ccccc3Cl)no2)cc1,-13%,10µM*,.,-3%,23%
COC(=O)C1=C(C)NC(C)=C(C(=O)O[C@@H]2CCCN(Cc3ccccc3)C2)[C@@H]1c1cccc([N+](=O)[O-])c1,.,.,.,.,-17%[18.4 µM]
CCn1ncc(N2CCOCC2)c(Cl)c1=O,54%,0%,0%,-1%,.
SMILES,Pf growth 96h,Pf growth 48h,NS1 function inh,SARS PLpro yeast,RE007 growth inh
COC(=O)c1cn(C(=O)c2cc(Cl)ccc2Cl)c2ccccc12,13µM*,21%,10%,-1%,1%
NCCSC[C@H](N)C(=O)O,.,.,-3%,.,.
Cc1nnc(Sc2cc(C(=O)NCCCN(C)Cc3ccccc3)c3ccccc3n2)s1,2.1µM*,?,5%,-24%,-5%
CC(C)OC(=O)C1C(=O)CC(C)(O)C(C(=O)OC(C)C)C1c1cccc([N+](=O)[O-])c1 (stereo not drawn),?,?,.,-3%,-15%
CCOC(=O)C(C)c1c(C(=O)c2ccc(C)nc2)c2ccccc2n1C (stereo not drawn),4.7µM*,3.7µM*,-7%,-2%,.
O=C1N(c2cccc(Cl)c2)C(c2cccnc2)N2CCCN12 (stereo not drawn),13µM*,5%,.,1%,-2%
COc1cccc(NC(=O)c2ccc3nc(C)sc3c2)c1,?,14%,-40%,-16%,-5%
